Several values for one entry are separate records, joined by “and”; a condition that tells them apart may be missing. Identical values can stand only once. Records with an inconclusive call do not appear. A structure can be active in one record and inactive in another. Activity calls are given as the source filed them. Unless noted, the call rests on the fitted dose curve; in most records, active means well fitted curve in the direction sought with a large enough effect in the repeat runs; inconclusive means weak or mixed curves; inactive means no such curve, though single readings can be large; an effect the other way counts as inactive or inconclusive.

A short description of test [1]: qHTS assay for small molecule agonists of the p53 signaling pathway (AID 651631; calls by dose curve; further: nearly all actives have a fitted effect of over 15% in size). In outline: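 We treat p53RE-bla HCT-116 cells with compounds for 16 h at 37 °C, add LiveBLAzer B/G FRET substrate for 2 h at room temperature, and measure fluorescence intensity.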
For orientation: Quantitative high-throughput screening tests each substance at several concentrations.

A short description of test [2]: qHTS assay for small molecules that induce genotoxicity in human embryonic kidney cells expressing luciferase-tagged ATAD5 (AID 651632). Further: nearly all actives have a fitted effect of over 15% in size. The essentials: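 Luminescent reporter readout, HEK293T ATAD5-luc line: 16 hr drug exposure (37C, 5% CO2) followed by Amplite, 30 min RT.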
Test [3] in a line: qHTS assay for small molecule agonists of the p53 signaling pathway - cell viability (AID 651633; calls by dose curve;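 further: p53RE-bla HCT reporter cells with a stable beta-lactamase p53 reporter; series mostly up to about 83 µM; nearly all actives have a fitted effect of over 30% in size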). In outline: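 p53RE-bla cells, seeded at 4,000 per well and rested 5 h at 37 C/5% CO2, received compounds in DMSO for 16 h at 37 C. CellTiter-Glo was then added, and luminescence was read after 30 min at room temperature to gauge cytotoxicity.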
Test [4] is described as follows: qHTS assay for small molecules that induce genotoxicity in human embryonic kidney cells expressing luciferase-tagged ATAD5 - cell viability (AID 651634; calls by dose curve; further: nearly all actives have a fitted effect of over 25% in size). In outline: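 Viability read: CellTiter-Fluor fluorescence, 30 min at 37C. Cells: HEK293T, luciferase-tagged ATAD5. Exposure: 15.5 hr, 37C, 5% CO2, compound or DMSO vehicle.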
The nature of test [5]: qHTS assay for small molecule disruptors of the mitochondrial membrane potential - cell viability (AID 720634; calls by dose curve;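 further: human HepG2 liver cancer cells; series mostly up to about 83 µM; nearly all actives have a fitted effect of over 20% in size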). In outline: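 HepG2, 1 hr compound, 37 C. ATP luminescence via CellTiter-Glo, 30 min RT, same well as m-MPI.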
A short description of test [6]: qHTS assay for small molecule disruptors of the mitochondrial membrane potential (AID 720635). Further: potency means the concentration at half of the fitted maximal effect. The essentials: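 HepG2 cells (2,000/well) attached overnight at 37C, then took compound for 1 hr at 37C, 5% CO2. Mito-MPS dye was added for 30 min; fluorescence was read at 490/535 nm (monomers) and 540/590 nm (aggregates).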
The nature of test [7]: qHTS assay to test for compound auto fluorescence at 590 nm (red) in HepG2 cells (AID 720674). The essentials:
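Rose Bengal sodium served as the red fluorophore standard. HepG2 monolayers (overnight attachment, MEM with 10% FBS) were exposed to test compounds for 1 hr at 37 C and read at Ex 540/Em 590 nm.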

Test [8] can be described thus: qHTS assay to test for compound auto fluorescence at 535 nm (green) in HepG2 cells (AID 720675).
A short description of test [9]: qHTS assay to test for compound auto fluorescence at 460 nm (blue) in HEK293 cells (AID 720678). In outline:
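Triamterene serves as the blue fluorophore standard. Compound signal at 405/460 nm is read in HEK293 wells (2,000 cells, 10% dialyzed FBS) after overnight treatment at 37C.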

The nature of test [10]: qHTS assay to test for compound auto fluorescence at 590 nm (red) in HEK293 cells (AID 720679). The essentials:
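We plated HEK293 cells in 10% dialyzed FBS medium, let them adhere for 4-5 hr, then added 23 nL compound. Overnight at 37C and 5% CO2 preceded fluorescence measurement at 540/590nm.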

Test [11] in a line: qHTS assay to test for compound auto fluorescence at 535 nm (green) in HEK293 cells (AID 720680).
Test [12] can be described thus: qHTS assay to test for compound auto fluorescence at 460 nm (blue) in HEK293 cell free culture (AID 720681). In outline: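 Test compounds were pinned into cell-free culture medium (DMEM with 10% FBS) and fluorescence was read directly at Ex/Em 405/460 nm. Signals were expressed as fluorescence equivalents of triamterene, with DMSO vehicle as control.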
Test [13] can be described thus: qHTS assay to test for compound auto fluorescence at 535 nm (green) in HEK293 cell free culture (AID 720682). The essentials:
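Green-channel intensity (Ex/Em 485/535 nm) was recorded from compound-treated wells containing only DMEM with 10% FBS. Fluorescein provided the equivalency standard.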

A short description of test [14]: qHTS assay to test for compound auto fluorescence at 590 nm (red) in HEK293 cell free culture (AID 720683). The essentials:
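Tox21 10K library compounds were pinned into cell-free DMEM with 10% FBS and fluorescence was read at excitation 540 nm. Activity is expressed as Rose Bengal sodium equivalency.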

Test [15] is described as follows: qHTS assay to test for compound auto fluorescence at 590 nm (red) in HepG2 cell free culture (AID 720684). The essentials:
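Red fluorescence (540 nm excitation, 590 nm emission) was measured after compound transfer into cell-free MEM supplemented with 10% FBS. Values are equivalencies against Rose Bengal sodium.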

Test [16] is described as follows: qHTS assay to test for compound auto fluorescence at 460 nm (blue) in HepG2 cell free culture (AID 720685). In outline:
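Compound (23 nL) or DMSO pinned into cell-free MEM with 10% FBS; blue fluorescence read at 405/460 nm excitation/emission, expressed as auto-fluorescence equivalency to triamterene.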

Test [17] is described as follows: qHTS assay to test for compound auto fluorescence at 535 nm (green) in HepG2 cell free culture (AID 720686).
Test [18] in a line: qHTS assay to test for compound auto fluorescence at 460 nm (blue) in HepG2 cells (AID 720687). The essentials:
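Cells (2,000/well in MEM with 10% FBS) attached overnight at 37 C, then were exposed to compound or DMSO for 1 hr at 37 C, 5% CO2. Fluorescence read at Ex/Em 405/460 nm, expressed as triamterene-equivalent signal.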

Test [19] addresses Glucocorticoid receptor (Homo sapiens) (UniProt P04150). Put plainly: qHTS assay to identify small molecule agonists of the glucocorticoid receptor (GR) signaling pathway (AID 720691; active means well fitted activation curve with a large enough effect in the signal ratio in the repeat runs, not every such curve was filed as active; the % refers to the signal ratio). The essentials: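 qHTS in GR-bla HeLa cells: 4 h settling at 37 C/5% CO2, 18 h compound incubation at 37 C, 2 h LiveBLAzer B/G FRET substrate at room temperature, fluorescence intensity measured.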

Test [20] shares this target. Put plainly: qHTS assay to identify small molecule antagonists of the glucocorticoid receptor (GR) signaling pathway (AID 720692; active means well fitted inhibition curve with a large enough effect in the signal ratio in the repeat runs, not every such curve was filed as active; the % refers to the signal ratio). The essentials: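 Inhibition of glucocorticoid signalling is measured in HeLa cells with a GRE-controlled beta-lactamase reporter; cells are co-treated with compound and 5 nM dexamethasone (final) for 18 h before FRET substrate readout.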

Sequence of Glucocorticoid receptor (Homo sapiens) (P04150 whole entry, looked up): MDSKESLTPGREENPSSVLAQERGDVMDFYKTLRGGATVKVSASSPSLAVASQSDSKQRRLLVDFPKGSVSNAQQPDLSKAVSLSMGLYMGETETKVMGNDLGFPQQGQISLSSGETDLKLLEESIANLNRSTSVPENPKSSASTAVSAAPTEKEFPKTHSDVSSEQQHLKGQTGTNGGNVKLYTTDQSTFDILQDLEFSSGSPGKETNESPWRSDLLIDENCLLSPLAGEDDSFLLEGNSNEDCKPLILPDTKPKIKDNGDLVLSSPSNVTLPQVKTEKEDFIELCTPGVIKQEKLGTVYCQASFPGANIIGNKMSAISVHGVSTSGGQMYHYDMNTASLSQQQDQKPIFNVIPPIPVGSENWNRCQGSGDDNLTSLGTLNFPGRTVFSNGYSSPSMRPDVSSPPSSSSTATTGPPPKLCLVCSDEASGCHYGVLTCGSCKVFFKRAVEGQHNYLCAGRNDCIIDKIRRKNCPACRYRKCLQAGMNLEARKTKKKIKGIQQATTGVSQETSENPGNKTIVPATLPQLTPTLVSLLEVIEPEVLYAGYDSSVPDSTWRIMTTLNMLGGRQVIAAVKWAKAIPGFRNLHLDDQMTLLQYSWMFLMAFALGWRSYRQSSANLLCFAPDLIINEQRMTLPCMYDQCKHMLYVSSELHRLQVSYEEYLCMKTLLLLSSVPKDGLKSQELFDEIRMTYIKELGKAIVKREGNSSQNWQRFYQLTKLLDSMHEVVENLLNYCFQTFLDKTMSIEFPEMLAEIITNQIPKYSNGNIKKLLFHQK

With `CCCCC/C(C=O)=C\c1ccccc1`, the Potency entry in test [1], in [2], in test [3], in test [4], in test [5] and in test [6] was “inactive” each time. The Potency entry in [19] and in test [20] was “inactive” throughout. For the same molecule, the call in test [7], in test [8], in [9], in [10], in test [11] and in test [12] was inactive. Moreover, the result in [13], in [14], in [15], in [16], in [17] and in test [18] was inactive.
Consider `COc1ccccc1NC(=O)CC(C)=O`, for which the Potency result in test [1], in test [2], in [3], in test [4], in test [5] and in test [6] was “inactive” in each case. For the same molecule, the result in test [7], in test [8], in test [9], in test [10], in test [11] and in [12] was inactive. Further, the molecule was classed as inactive in [13], in [14], in test [15], in test [16], in [17] and in [18].
`Cc1cccc2ccccc12`: the Potency result in [1], in test [2], in test [3], in [4], in [5] and in test [6] was “inactive” in each case. For the same molecule, the outcome in [7], in [8], in test [9], in [10], in test [11] and in test [12] was inactive. The result in test [13], in test [14], in [15], in [16], in [17] and in [18] was inactive.
Consider `CN(C)Cc1cc(CN(C)C)c(O)c(CN(C)C)c1`, for which the Potency entry in test [1], in test [2], in [3], in test [4], in [5] and in [6] was “inactive” each time. Besides, the Potency result in test [19] and in test [20] was “inactive” throughout. For the same molecule, the molecule was called inactive in [7], in test [9], in [10], in test [11], in [12] and in test [13]. The outcome in test [14], in test [15], in test [16], in test [17] and in [18] was inactive.
As for `OCCCc1ccccc1`, the Potency entry in test [1], in test [2], in test [3], in [4], in [5] and in [6] was “inactive” each time. Moreover, in test [20], the Potency entry was “inactive”. Also, the molecule was called inactive in [7], in test [9], in [10], in test [11], in test [12] and in test [13]. For the same molecule, the molecule was classed as inactive in [14], in [15], in test [16], in test [17] and in [18].
In the case of `CCCCCCCCOc1ccc(C(=O)c2ccccc2)c(O)c1`, the Potency entry in test [1], in test [2], in test [3], in [4] and in [5] was “inactive” in each case. The Potency entry in [6] is “inactive and 61.1 µM (active)”. For the same molecule, the call in test [7], in test [8], in test [9], in test [10], in test [11] and in test [12] was inactive. In addition, the result in test [13], in [14], in test [15], in [16], in test [17] and in test [18] was inactive.
Consider `Cc1cccc(Nc2cc(Cl)nc(SCC(=O)O)n2)c1C`, for which the Potency entry in [1], in test [2], in [3], in test [4], in test [5] and in [6] was “inactive” in each case. Moreover, the Potency entry in test [20] is “inactive”. The call in [7], in [9], in [10], in test [11], in [12] and in test [13] was inactive. Moreover, the molecule was called inactive in test [14], in test [15], in test [16], in test [17] and in test [18].
As to `Cc1c(N(C)CS(=O)(=O)O)c(=O)n(-c2ccccc2)n1C`, the Potency result in test [1], in [2], in test [3], in test [4], in test [5] and in test [6] was “inactive” throughout. For the same molecule, the call in test [7], in test [9], in test [10], in test [11], in test [12] and in test [13] was inactive. Further, the molecule was classed as inactive in test [14], in test [15], in test [16], in [17] and in test [18].
